Shown are actives, neighbours in structure and some others; about 5.5% of the full set was active somewhere.
Mito fusion yeast = mitochondrial division inhibition or fusion activation | S. cerevisiae fusion-defective mutant growth rescue, CellTiterGlo 48 h | Potency, µM (series often up to 46.1 µM), most hits filed as activators | 320,000 compounds, 0.23% hits | AID 485298; note: nearly all actives have a fitted effect of over 45% in size
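Temperature-sensitive fusion-defective S. cerevisiae (e.g. fzo1-1, mgm1-5) were grown with compound in YPEG medium (3% ethanol, 3% glycerol) for 48 hours at 37C. Growth rescue was measured as viability by CellTiterGlo luminescence after 10 minutes at ambient.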
uPA generation = inhibitors of cell surface uPA generation; cell surface uPA generation assay, qHTS; Potency, µM (highest dose often 38.3 µM), usual class: inhibitors; 330,000 compounds, 0.31% hits; AID 540303; active = well fitted inhibition curve with a large enough effect; inconclusive = small, poorly fitted or top-dose-only effect; inactive = no such curve, though single readings can be large or run the other way; tested in mouse RAW 264.7 cells; note: nearly all actives have a fitted effect of over 55% in size
Chronic BCR inh = blocks chronic active B-cell receptor signaling; ABC-DLBCL IkBa-CBG/CBR reporter, luminescence ratio, 4 h; Potency, µM (top dose mostly 46.1 µM), actives largely listed as inhibitors; 340,000 compounds, 0.05% hits; active = well fitted inhibition curve with a large enough effect in the signal ratio, with a control signal flat, not every such curve was filed as active; inconclusive = small, poorly fitted or top-dose-only effect, or effect the other way, or a change in a side signal; the % refers to the signal ratio
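Concentration-response series (up to 46 uM) were applied to TMD8 dual-reporter cells for 4 h at 37C with doxycycline. Green/red ratio, after filter-overlap correction, defined %Activity; red signal alone was normalised to basal cells and zero luminescence.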
a7 integrin act = integrin-mediated muscular dystrophy alleviation activation | 350,000 compounds, 0.064% hits | alpha7betagal myoblasts, beta-gal FDG fluorescence, 48 h | AID 624291 | Potency, µM (highest dose often 38.3 µM), usual class: activators; note: nearly all actives have a fitted effect of over 60% in size
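Alpha7betagal+/- myoblasts (passage 13) were plated 16-24 hr, then exposed to compounds (1:260 dilution of DMSO stock) for 48 hours at 37C. After MPER lysis, β-galactosidase reporter activity was read as FDG fluorescence (ex 480/em 540) after 30 minutes.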
RORg inh = inhibitors of mouse ROR gamma transcriptional activity; Drosophila S2 Gal4-RORgamma UAS-luciferase reporter, 20 h; Potency, µM (highest dose often 53.6 µM), usual class: inhibitors; 310,000 compounds, 5.4% hits; note: nearly all actives have a fitted effect of over 60% in size
Target sequence (P51450 whole entry, looked up, the tested form may be a part): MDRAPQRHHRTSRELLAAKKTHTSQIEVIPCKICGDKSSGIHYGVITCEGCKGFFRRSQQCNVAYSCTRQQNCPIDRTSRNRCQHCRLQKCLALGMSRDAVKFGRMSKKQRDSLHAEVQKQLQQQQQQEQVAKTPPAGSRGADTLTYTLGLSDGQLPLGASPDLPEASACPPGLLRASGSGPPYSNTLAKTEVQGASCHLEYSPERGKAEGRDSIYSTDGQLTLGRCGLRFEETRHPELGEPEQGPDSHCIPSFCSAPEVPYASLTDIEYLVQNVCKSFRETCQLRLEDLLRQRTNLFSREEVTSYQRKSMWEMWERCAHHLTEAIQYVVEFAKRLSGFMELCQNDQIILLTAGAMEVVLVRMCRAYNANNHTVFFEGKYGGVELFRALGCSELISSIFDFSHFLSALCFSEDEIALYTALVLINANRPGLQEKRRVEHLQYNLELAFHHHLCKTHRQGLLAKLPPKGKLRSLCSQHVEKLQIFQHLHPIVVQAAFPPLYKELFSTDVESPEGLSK
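A Gal4/UAS one-hybrid system in insect cells: metallothionein-promoter Gal4–ROR gamma fusion plus Photinus luciferase reporter. Copper sulfate 700 uM final, 20 hr ambient incubation, luminescent detection after 10 min with reagent.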
VP16 counter = inhibits Gal4-VP16 luciferase reporter, ROR gamma counter-screen | Potency, µM (doses to about 53.6 µM), hits mostly inhibitors | Drosophila S2 Gal4-VP16 UAS-luciferase, luminescence, 20 h | AID 2546 | 310,000 compounds, 3.5% hits;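 note: Gal4-VP16 expression switched on by copper sulfate through the metallothionein promoter; nearly all actives have a fitted effect of over 50% in size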
A number is an active result; [ ] = dose if it differs, or a comment. Unless noted, calls come from the whole dose curve; as a rule, active = well fitted curve in the direction sought with a large enough effect; inconclusive = small, poorly fitted or top-dose-only effect, or another doubt; inactive = no such curve, though single readings can be large; an effect the other way counts as inactive or inconclusive.

Results for Cc1ccc(C)c(N2CCN(CCCNC(=O)Cn3cc4c(n3)CCCCC4)CC2)c1 ?
Mito fusion yeast: inactive; uPA generation: inconclusive; Chronic BCR inh: inconclusive; a7 integrin act: inactive; RORg inh: 12.6µM; VP16 counter: 20µM

How did Clc1ccc(-n2nnnc2-c2cnc(-c3ccncc3)nc2-c2cccs2)cc1 do in these assays?
Mito fusion yeast: 14µM; uPA generation: inactive; Chronic BCR inh: inconclusive; a7 integrin act: inactive; RORg inh: inactive; VP16 counter: inactive

What do the screens show for `CCN(CC)c1ccc(C(=O)NNC(=O)CN2C(=O)NC3(CCCCC3)C2=O)cc1`?
Mito fusion yeast: inactive; uPA generation: inactive; Chronic BCR inh: inactive; a7 integrin act: inactive

How did Cc1ccc(NC(=O)NC2CC(=O)N(c3ccc4c(c3)OCCO4)C2)c(C)c1 (stereo not given) do in these assays?
Mito fusion yeast: inactive; uPA generation: inactive; Chronic BCR inh: inactive; a7 integrin act: inactive

Results for Cc1ccc(C2CC2c2n[nH]c(=S)n2-c2ccc(Cl)cc2)cc1 (stereo not given) ?
Mito fusion yeast: inactive; Chronic BCR inh: inconclusive; a7 integrin act: inactive[7.66 µM]; RORg inh: 2.82µM; VP16 counter: 10µM

What do the screens show for `Nc1nc(-c2ccccc2)cn1N`?
Mito fusion yeast: inactive; uPA generation: inactive; Chronic BCR inh: inconclusive; a7 integrin act: inactive; RORg inh: 3.2µM; VP16 counter: 7.1µM

What do the screens show for `CCOc1ccc(C(=O)Nc2nnc(NC(=S)Nc3ccccc3)s2)cc1`?
Mito fusion yeast: inactive; uPA generation: inactive; Chronic BCR inh: inactive; a7 integrin act: inactive; RORg inh: 0.355µM; VP16 counter: 1.58µM

Results for CCOCCCn1c(=S)[nH]c2cc(C(=O)N3CCN(C4CCCCC4)CC3)ccc2c1=O ?
Mito fusion yeast: inactive; uPA generation: inactive; Chronic BCR inh: inactive; a7 integrin act: inactive; RORg inh: inactive; VP16 counter: inactive

How did O=C(NCCCNC(=O)c1ccccc1Br)c1ccccc1Br do in these assays?
Mito fusion yeast: inactive; uPA generation: inactive; Chronic BCR inh: inactive; a7 integrin act: inactive; RORg inh: inactive; VP16 counter: inactive

Results for Clc1ccc(-c2csc(NNC3=NCCCCC3)n2)cc1 ?
Mito fusion yeast: inactive; uPA generation: inactive; Chronic BCR inh: inactive; a7 integrin act: inactive; RORg inh: 5.62µM; VP16 counter: inconclusive

Results for COc1ccc(N2CCN(C(=O)CNS(=O)(=O)c3ccc(Br)s3)CC2)cc1 ?
Mito fusion yeast: inactive; uPA generation: inactive; Chronic BCR inh: inactive; a7 integrin act: inconclusive; RORg inh: inactive; VP16 counter: inactive

What do the screens show for `COc1cc2c(cc1OC)C(C)N(C(=O)[C@@H](NC(=O)c1ccccc1)C(C)C)CC2` (stereo not given in full)?
Mito fusion yeast: inconclusive; uPA generation: inactive; Chronic BCR inh: inactive; a7 integrin act: inactive; RORg inh: inactive; VP16 counter: inactive

How did O=C(c1ccco1)N1CCC2(CC1)CN(Cc1cc(C(F)(F)F)cc(C(F)(F)F)c1)C2 do in these assays?
RORg inh: inactive; VP16 counter: inactive

Results for COc1ccc(-n2c(=S)[nH]c3cc(C(=O)NCc4ccc(F)cc4)ccc3c2=O)c(OC)c1 ?
Mito fusion yeast: inactive; uPA generation: inactive; Chronic BCR inh: inactive; a7 integrin act: inconclusive; RORg inh: inconclusive; VP16 counter: inconclusive

Results for O=C(CNC(=S)NC(=O)c1ccc(F)cc1)c1ccccc1 ?
Mito fusion yeast: inactive; uPA generation: inactive; Chronic BCR inh: inactive; a7 integrin act: inactive; RORg inh: 11µM; VP16 counter: inactive

Results for CN(C)C1(CN=Cc2cc(Cl)cc([N+](=O)[O-])c2O)CCCCC1 ?
Mito fusion yeast: inactive; uPA generation: inactive; Chronic BCR inh: inactive; a7 integrin act: 8.9µM; RORg inh: inconclusive; VP16 counter: inactive

What do the screens show for `Cc1cc(NC(=S)Nc2cccc3ccccc23)n[nH]1`?
Mito fusion yeast: inactive; uPA generation: inactive; Chronic BCR inh: inactive; a7 integrin act: inactive; RORg inh: 2.8µM; VP16 counter: 5µM

What do the screens show for `Cc1occc1C(=O)N/N=C/c1c(O)ccc2ccccc12`?
Mito fusion yeast: inactive; uPA generation: inactive; Chronic BCR inh: inconclusive; a7 integrin act: inactive; RORg inh: 4µM; VP16 counter: 18µM

Results for Cn1c(SCc2ccccc2)nc(C(F)(F)F)cc1=O ?
Mito fusion yeast: inactive; uPA generation: inactive; Chronic BCR inh: inactive; a7 integrin act: inactive; RORg inh: inactive; VP16 counter: inactive

What do the screens show for `c1ccc2c(C3=NNC(=NC4CCCCC4)SC3)c[nH]c2c1`?
Mito fusion yeast: inactive; uPA generation: inactive; Chronic BCR inh: inconclusive; a7 integrin act: inactive; RORg inh: inactive[10 µM]; VP16 counter: inactive
